Measurements reported in PubChem BioAssay (Tox21).
Results filed as inconclusive are left out. A call without a number means that no potency is given here. Unmarked numbers belong to inactive results. Activity calls are given as the source filed them. Calls come from the whole dose curve; as a rule, active = well fitted cell-killing curve with a large enough effect in the repeat runs; inconclusive = weak or mixed curves, or effect the other way; inactive = flat fitted curve, though single readings scatter.
Potency is the fitted concentration of half-maximal effect.

Experiment: qHTS RealTime-Glo MT Cell Viability Assay in HEK293 cells - 8 hour (AID 1224887); note: nearly all actives have a fitted effect of over 50% in size; for activity change, negative = cytotoxicity: top concentration of the series differs between compounds
Conditions: RealTime-Glo luminescence; series mostly up to 76.8 µM
In short: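 Viable HEK293 cells reduce a cell-permeant prosubstrate; the product diffuses out and is consumed by NanoLuc in the medium to give light. Compounds went in after a 5 h incubation and plates were read over the treatment course.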
In the case of `c1ccccc1`, the Potency is reported as “inactive”. For `Cc1ccccc1C(=O)N1CC/C(=N\OS(=O)(=O)O)c2ccc(Cl)cc21`, the Potency was “inactive”. In the case of `C[CH2][Ge]([Cl])([CH2]C)[CH2]C`, the Potency is reported as “inactive”. In the case of `CCOC(=O)CC#N`, the Potency is reported as “inactive”. For `CCOc1ccc(NC(=O)OC(C)C)cc1OCC`, the Potency was “inactive”. For `OC(CCN1CCCCC1)(c1ccccc1)c1ccccc1`, the Potency was “inactive”. For `C[N+](C)(C)CC(O)CCl` (configuration not stated), the Potency was “inactive”. With `CCCCCCCC/C=C\CCCCCCCC(=O)OC[C@@H](O)[C@H]1OC[C@H](O)[C@H]1O` the Potency was “inactive”. For `CCCCCCCCOC(C)=O`, the Potency was “inactive”. In the case of `O=C(O)c1ccc(OCCN2CCCCC2)cc1`, the Potency is reported as “inactive”. In the case of `FC(F)(F)c1ccc(Cl)cc1Cl`, the Potency is reported as “inactive”. In the case of `COC(=O)CCC(=O)O`, the Potency is reported as “inactive”. In the case of `NS(=O)(=O)c1cc2c(cc1Cl)NC(CC1CCCC1)NS2(=O)=O` (configuration not stated), the Potency is reported as “inactive”. For `CC(C)COC(=O)CCCCC(=O)OCC(C)C`, the Potency was “inactive”. In the case of `CC(C)COC(=O)/C=C/c1ccccc1`, the Potency is reported as “inactive”. In the case of `CC1(N)CCC(C(C)(C)N)CC1` (configuration not stated), the Potency is reported as “inactive”. In the case of `O=S1(=O)CCCC1`, the Potency is reported as “inactive”. In the case of `CC1CCC(C(C)(C)S)C(=O)C1` (configuration not stated), the Potency is reported as 19.5 µM (active). In the case of `CCNC(=O)/C=C/c1cccc(Br)c1`, the Potency is reported as “inactive”. In the case of `C=COCCOCCOC=C`, the Potency is reported as “inactive”. For `COc1cc(C=O)ccc1OC(=O)C(C)C`, the Potency was “inactive”. With `CCOC(=O)CCc1ccccc1` the Potency was “inactive”. In the case of `Cc1nc(C)nc(N2C[C@@H](C)N(c3ccnc([C@@H](C)O)n3)[C@@H](C)C2)n1`, the Potency is reported as “inactive”. In the case of `NS(=O)(=O)c1ccc(Cl)c(S(N)(=O)=O)c1`, the Potency is reported as “inactive”. For `CCCCCCCC[Si](OCC)(OCC)OCC`, the Potency was “inactive”. With `O=C(c1ccc2c(c1)C(=O)OC2=O)c1ccc2c(c1)C(=O)OC2=O` the Potency was “inactive”. For `C=CC(C)(O)CC/C=C(\C)CC` (configuration not stated), the Potency was “inactive”. In the case of `O=C(Nc1cccc(C2=NCCN2)c1)Nc1cccc(C2=NCCN2)c1`, the activity change, negative = cytotoxicity is reported as -0.375% [at 15.8 µM]. For `CC(C)=CC(C)(C)C`, the Potency was “inactive”. With `O=CN1CCOCC1` the Potency was “inactive”. With `C[C@@H]1C[C@H]2[C@@H]3C[C@H](F)C4=CC(=O)C=C[C@]4(C)[C@@]3(F)[C@@H](O)C[C@]2(C)[C@@]1(O)C(=O)CO` the Potency was “inactive”. In the case of `Cc1c(C(C)C)c(=O)n(-c2ccccc2)n1C`, the Potency is reported as “inactive”. With `CC(C)CCC(=O)CCC(C)C` the Potency was “inactive”. In the case of `C=C(C)C(=O)OC`, the Potency is reported as “inactive”. In the case of `N#CCCOCCOCCC#N`, the Potency is reported as “inactive”. For `CC(C)(C)c1ccc(C=O)cc1`, the Potency was “inactive”. In the case of `CCN(Cc1cccc(S(=O)(=O)O)c1)c1ccccc1`, the Potency is reported as “inactive”.
